Usually inhibition stands for the change of the read-out against control, counted positive when it falls.

The structures appear in SMILES notation. In all, about 290,000 compounds went through this assay and about 11,000 (3.8%) were called active.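 Rule for the calls: active = mean replicate inhibition above about 79%, with every replicate also reaching it (limit read from the data); inconclusive = only one of the two criteria met; inactive = mean below limit and not every replicate reaching it.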 The full list was thinned out, with actives kept by preference.

FAD-linked sulfhydryl oxidase ALR (Homo sapiens), sequence (P55789 whole entry, looked up): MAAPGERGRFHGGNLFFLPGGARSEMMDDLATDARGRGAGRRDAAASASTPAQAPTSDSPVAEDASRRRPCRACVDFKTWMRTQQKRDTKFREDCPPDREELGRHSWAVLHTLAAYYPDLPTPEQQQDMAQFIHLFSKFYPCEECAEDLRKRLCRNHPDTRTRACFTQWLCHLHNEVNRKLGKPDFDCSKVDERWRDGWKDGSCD

The assay has as its target FAD-linked sulfhydryl oxidase ALR (Homo sapiens) (UniProt P55789). Nature of the assay: inhibitors of human ALR sulfhydryl oxidase, primary screen, biochemical, H2O2 detection, HRP-luminol luminescence, single point (AID 485317). To be noted: purified ALR, DTT oxidation, stronger effect = higher value, concentration not given here.
For the molecule `COc1cc(NC(=O)CSC(=S)N2CCCC2)c(OC)cc1Cl`, the inhibition was -2.05% (inactive).

Take `Cn1c(CC(=O)Nc2ccccc2)nnc1SCC(=O)c1ccccc1`: the inhibition was -3.26% (inactive).

Turning to `CC1(C)CC(=O)c2ccc(O)cc2O1`, the inhibition was 0.168% (inactive).

Take `COc1cc(OC)cc(-c2c(-c3cccs3)c3cc(-c4ccc(OC)cc4F)ccc3n2C)c1`: the inhibition was -3.91% (inactive).

`CC(=O)c1c(C)[nH]c(C(=O)N2CCN(S(=O)(=O)c3ccc(F)c(F)c3)CC2)c1C`: the inhibition was -0.525% (inactive).

`COc1ccc(Cl)cc1NS(=O)(=O)c1cccc(C(=O)NC2CCC(O)CC2)c1` (stereo not drawn): the inhibition is -6.32% (inactive).

For the molecule `O=C(c1ccco1)N1CCN(c2cccc(Cl)c2)CC1`, the inhibition was 12.7% (inactive).

As to `CCC(C)NC(=O)c1ccc(NC(=O)CC2SC(N3CCCCC3)=NC2=O)cc1` (stereo not drawn), the inhibition was -5.35% (inactive).

Regarding `O=C1CCCC(O)=C1N=Nc1ccc2ncsc2c1`, the inhibition was 97.4% (active).

For `Cc1onc(-c2c(F)cccc2Cl)c1C(=O)OCC(=O)N1C(C)CCCC1C` (stereo not drawn), the inhibition is -4.37% (inactive).

Take `CN1/C(=C\C(=O)c2cccnc2Cl)C(C)(C)c2ccccc21`: the inhibition was -13.8% (inactive).

As to `Cc1nn(C)c(C)c1Sc1ccccc1N`, the inhibition was 99.2% (active).

Take `Cc1sc2nc(CSCC(=O)Nc3c(Cl)cccc3Cl)[nH]c(=O)c2c1C`: the inhibition was 36.7% (inactive).

`Cc1ccc(Sc2cc(C(=O)c3ccccc3C(=O)O)ccc2[N+](=O)[O-])cc1`: the inhibition is 97.5% (active).

As for `O=C(NCCS(=O)(=O)N1CCN(c2ccccc2)CC1)c1ccco1`, the inhibition is 4.33% (inactive).

As to `CCN(CC(=O)Nc1ccc(OC)cc1)C(=O)c1ccc(Cl)c(S(=O)(=O)N2CCCC2)c1`, the inhibition was -0.437% (inactive).

Regarding `CCC(O)CNc1nc(-n2nc(C)cc2C)nc2sc3c(c12)CC(C)(C)OC3` (stereo not drawn), the inhibition is -2.25% (inactive).

For `O=C(Nc1cccc(S(=O)(=O)N2CCOCC2)c1)C12CC3CC(CC(C3)C1)C2`, the inhibition was -1.07% (inactive).

For the molecule `CCCNC(=O)c1onc(CSc2ccc(F)cc2)c1C(=O)NC(C)C`, the inhibition is 3.87% (inactive).

For the molecule `CCOC(=O)[C@@H]1[C@H]2COc3ccc(Br)cc3[C@H]2N2C(=O)N(c3ccc(C)cc3)C(=O)[C@@]12C`, the inhibition was -4.73% (inactive).

As to `O=C(COC(=O)C1(c2ccc(F)cc2)CCCC1)N1CCNC1=O`, the inhibition was 1.5% (inactive).

Regarding `COc1ccc2[nH]c(C(=O)N3CCN(C)CC3)c(C)c2c1`, the inhibition was -19.3% (inactive).

For `CCOc1ccc(NC(=O)CN(C)C(=O)c2c(C)noc2C)cc1OCC`, the inhibition is -5.01% (inactive).

With `Cc1ccc(NC(=O)C(C)OC(=O)Cc2c[nH]c3ccccc23)cc1S(=O)(=O)N1CCOCC1` (stereo not drawn), the inhibition is -3.03% (inactive).

Regarding `Cc1cc(N2CCOCC2)nc(-c2ccc(Br)cc2)n1`, the inhibition is -3.64% (inactive).

Regarding `COc1ccccc1C(=O)Nc1ccccc1C(=O)Nc1ccccc1`, the inhibition was 4.88% (inactive).

As to `CC1CN(C(=O)c2cc(COc3c(F)cccc3F)on2)CCN1C` (stereo not drawn), the inhibition is -3.41% (inactive).

With `Nc1nc(SCC(=O)NNc2c(Cl)cc(Cl)cc2Cl)n[nH]1`, the inhibition was 95.6% (active).

`Cc1ccc(N2C(=O)C(Cc3ccccc3)NC2=S)cc1` (stereo not drawn): the inhibition was 25.5% (inactive).

With `Cc1cc(N2CCCC2)ccc1NC(=O)COc1ccc(Cl)cc1`, the inhibition is -0.012% (inactive).

In the case of `CC(C)(C)C1C/C(=C/c2ccco2)C(=O)/C(=C/c2ccco2)C1` (stereo not drawn), the inhibition was 96.3% (active).

Regarding `Cc1ccc(S(=O)(=O)N(C)c2ccc(OCC(=O)OCC(=O)N(CC#N)c3ccccc3)cc2)cc1`, the inhibition is -18.6% (inactive).

Take `CC(=O)Nc1ccc(NS(=O)(=O)c2ccc3c(c2)NC(=O)CC(=O)N3)cc1`: the inhibition is -6.71% (inactive).

`COc1cc(/C=C/C(=O)Nc2ccc(OC)c(S(=O)(=O)N3CCOCC3)c2)ccc1OCC#N`: the inhibition was -4.4% (inactive).

`Nc1c(C(=O)OCC(=O)Nc2ccc(OC(F)F)cc2)[nH]c(=O)[nH]c1=O`: the inhibition was 9.56% (inactive).

Take `O=C(CSc1nnc(-c2cccnc2)n1Cc1ccco1)c1ccc(Cl)c(Cl)c1`: the inhibition is 98.2% (active).

Regarding `CCn1c(SCC(=O)Nc2cc(C)c(Cl)cc2OC)nnc1-c1ccco1`, the inhibition was 98.5% (active).

As to `COc1ccc(S(=O)(=O)Nc2ccc(O)c(Sc3nc4ccccc4s3)c2)cc1`, the inhibition is 17.5% (inactive).

As to `CCN(C[C@H]1N[C@@](CC)(C(=O)OC)[C@H]2C(=O)N(C)C(=O)[C@@H]12)C(=O)Nc1ccc(F)cc1`, the inhibition was 0.784% (inactive).

Turning to `Cc1ccc(O)c(CNc2nc3ccccc3n2C)c1`, the inhibition is 90.7% (active).

`CCOc1cc(/C=C2\C(=N)N3N=C(C)SC3=NC2=O)ccc1OCCOc1ccccc1`: the inhibition is -3.65% (inactive).

For `COc1ccc(-c2ccc(CCC(=O)O)n2-c2ccc(O)cc2)cc1`, the inhibition was 95.3% (active).

Regarding `O=C1CC(c2ccccc2)C(=O)N1c1cccc(O)c1` (stereo not drawn), the inhibition is 14.5% (inactive).

Take `COc1ccc(NC(=O)C2CCC(CNc3c(N4CCCCC4)c(=O)c3=O)CC2)c(OC)c1` (stereo not drawn): the inhibition was -10.1% (inactive).

In the case of `Oc1ccccc1C1=NN(c2ccccc2)C(c2ccccc2)C1` (stereo not drawn), the inhibition was 47.4% (inactive).

In the case of `Cc1ccc(NC(=O)C2CC2)cc1S(=O)(=O)N1CCOCC1`, the inhibition is -0.606% (inactive).

As to `COc1ccc(C(=O)NCC2CCCN2S(=O)(=O)c2cccs2)cc1OC` (stereo not drawn), the inhibition was -12.1% (inactive).

Regarding `COc1ccc2cc(C3=CC(=O)C[C@H](c4ccc5c(c4)OCO5)C3)ccc2c1`, the inhibition is 0.243% (inactive).

As for `Cc1ccc(NC(=O)CS(=O)CC(=O)N(c2ccccc2)C(C)C(=O)NC2CCCC2)cc1` (stereo not drawn), the inhibition is -4.87% (inactive).

As for `CN(CC(=O)NCCc1ccc(S(N)(=O)=O)cc1)CC(=O)Nc1ccc(F)c(F)c1F`, the inhibition is -4.6% (inactive).

For the molecule `CCOC(=O)N1CCN(C(=O)CSc2nc(=O)n3cccc(C)c3n2)CC1`, the inhibition is 1.32% (inactive).

Regarding `O=C(O)C(c1ccccc1)N1C(=O)/C(=C\c2ccc(-c3cccc(Cl)c3)o2)SC1=S` (stereo not drawn), the inhibition was 98.2% (active).

Turning to `Cc1ccc2nc(NC(=O)CSc3nc(=O)n(CCCN(C)C)c4c3CCC4)sc2c1`, the inhibition was 97.3% (active).

`CCOc1ccc(-n2c(SCC(=O)Nc3ccc(OC)cc3)nc3sc4c(c3c2=O)CCN(C)C4)cc1`: the inhibition is 98.6% (active).

`O=C(O[C@@H]1[C@H](Cc2ccccc2)NS(=O)(=O)[C@H]2C[C@@H]3C=C[C@]12O3)c1ccccc1Br`: the inhibition is 6.25% (inactive).

With `O=C1[C@H]2[C@@H](c3ccc(F)cc3)N3C(=O)N(c4ccc(C(F)(F)F)cc4)C(=O)[C@@]3(Cc3ccccc3)[C@H]2C(=O)N1C1CCCCC1`, the inhibition was 2.08% (inactive).

Consider `O=C(Nc1cc(S(=O)(=O)N2CCOCC2)ccc1N1CCOCC1)c1c(F)cccc1Cl`, for which the inhibition was 0.0766% (inactive).

Turning to `C=CC[C@H](CC(=O)OC(C)(C)C)C(=O)OC[C@H]1CCCN1C(=O)[C@H](CC=C)CC(=O)N(CCO)Cc1ccccc1`, the inhibition was -5.27% (inactive).

Regarding `Cc1nc(SCC(=O)NC2CCCCC2C)c(C#N)c(C)c1C` (stereo not drawn), the inhibition was -0.312% (inactive).

Regarding `COc1ccc(C(=O)Nc2cc(S(=O)(=O)N3CCCC3)ccc2Cl)cc1`, the inhibition was 0.959% (inactive).

Take `Cc1cc(NC(=O)COc2ccc([N+](=O)[O-])cc2)no1`: the inhibition is 8.23% (inactive).

Regarding `Cc1c(C)n2c(SCC(=O)NC3CCCC3)nnc2[nH]c1=O`, the inhibition was 2.18% (inactive).

Consider `CCCCCCCN=C(C)c1ccccc1O`, for which the inhibition is -17.6% (inactive).

Take `CC(=O)Nc1ccc(-c2csc(NC=C3C(=O)OC(C)(C)OC3=O)n2)cc1`: the inhibition was 98.2% (active).

For the molecule `COc1ccc(NS(=O)(=O)c2cc(NC(=O)COc3ccccc3F)ccc2OC)cc1`, the inhibition was -2.82% (inactive).

Take `O=C(OCC(=O)N1CCN(C(=O)c2ccco2)CC1)c1c(Cl)cccc1Cl`: the inhibition is -7.05% (inactive).

Consider `O=C(c1cc(-c2ccc(Cl)s2)nc2ccccc12)N1CCOCC1`, for which the inhibition is -1.66% (inactive).

On to `CCc1ccc(OC(C)C(=O)Nc2ccc(S(=O)(=O)Nc3cc(C)on3)cc2)cc1` (stereo not drawn), for which the inhibition was 9.12% (inactive).

Consider `COc1cccc(N2CCN(c3ccc4nnc(CCC(=O)N5CCN(C)CC5)n4n3)CC2)c1`, for which the inhibition was 98.2% (active).

On to `Cc1cc(Nc2ccc(Br)cc2)nc2ccccc12`, for which the inhibition is -3.49% (inactive).

As for `Cc1cc(/C=C2\SC(=O)N(C)C2=O)c(C)n1-c1cccc(C(=O)O)c1`, the inhibition is 81.6% (active).

As for `O=C(CSc1ccccc1)Nc1cccc(S(=O)(=O)N2CCOCC2)c1`, the inhibition is -1.29% (inactive).

Take `CN(CC(=O)Nc1ccc(Cl)cc1)CC(=O)Nc1cccc2ccccc12`: the inhibition was 2.05% (inactive).

Consider `Cc1noc(NS(=O)(=O)c2ccc(N/C=C/C(=O)c3ccccc3)cc2)c1C`, for which the inhibition was 85.4% (active).

For `Cc1ccc(C(=O)N/C(=C/c2cccs2)C(=O)NCC2CCCO2)cc1` (stereo not drawn), the inhibition is -0.67% (inactive).

Consider `C=CCNC(=O)COc1coc(CN2CCN(Cc3ccccc3)CC2)cc1=O`, for which the inhibition was -3.07% (inactive).

As to `CC1CCN(C(=O)c2ccc(CSc3ccc(Cl)cc3)cc2)CC1`, the inhibition was -6.8% (inactive).

`NC(=O)Nc1ccc(C(=O)OCC(=O)NC2CCCc3ccccc32)cc1` (stereo not drawn): the inhibition is -2.38% (inactive).

On to `COc1ccc(N2C(=O)CC(Sc3n[nH]c(-c4ccc(C)cc4)n3)C2=O)cc1` (stereo not drawn), for which the inhibition was 98.9% (active).

Turning to `COc1cc(/C=N\Nc2nc(-c3cccs3)c(NC(C)=O)s2)ccc1O`, the inhibition was 98.9% (active).

Turning to `CCc1ccc2c(c1)C1(NN=C(c3ccccc3)S1)C(=O)N2` (stereo not drawn), the inhibition was 33.8% (inactive).

As for `COc1ccccc1C(=O)NCC(=O)NCCSc1ccc(Br)cc1`, the inhibition is -5.14% (inactive).

`C=CCC[C@H](Cc1ccc(F)cc1)C(=O)OC[C@@H](NC(=O)[C@@H](CC=C)CC(=O)N[C@H](CO)Cc1ccccc1)C(C)(C)C`: the inhibition was 2.91% (inactive).

Consider `CC(=O)Oc1cccc(N2C(=O)CC(Nc3ccc(N4CCOCC4)cc3)C2=O)c1` (stereo not drawn), for which the inhibition was 97.2% (active).

For `CC(C)NC(=O)c1ccc(Cl)cc1Cl`, the inhibition was -6.81% (inactive).

Consider `CC(NCC(=O)Nc1ccccc1C(=O)NC1CC1)c1ccccc1Cl` (stereo not drawn), for which the inhibition is -6.65% (inactive).

Regarding `COc1ccc(C(=O)NCC(=O)N/N=C/c2ccc([N+](=O)[O-])s2)cc1OC`, the inhibition is -29.5% (inactive).

As for `CN(C)CCN(C(=O)CN1C(=O)c2ccccc2C1=O)c1nc2cc3c(cc2s1)OCCO3`, the inhibition was -1.15% (inactive).

Consider `C=CCNC(=O)CSc1nc2scc(-c3ccco3)c2c(=O)n1CC=C`, for which the inhibition was -0.872% (inactive).

As to `CC1(c2ccccc2)NC(=O)N(CC(=O)Nc2cc(Cl)ccc2N2CCOCC2)C1=O` (stereo not drawn), the inhibition was 13.2% (inactive).

Turning to `Cc1ccc2c(c1)NC(=O)[C@@]1(C)[C@@H](c3ccccc3)[C@H]3COc4ccc(Cl)cc4[C@@H]3N1C2=O`, the inhibition was 0.863% (inactive).

In the case of `CCn1c(SCC(=O)Nc2nccs2)nnc1-c1ccncc1`, the inhibition is -12.3% (inactive).

As for `O=C1C=C(c2cccc(Cl)c2)C[C@@H](c2ccc(F)cc2)C1`, the inhibition was -8.67% (inactive).

Values taken from PubChem BioAssay AID485317 (Broad Institute, 2010).
